From the supplement of paper PMC7411054
Where a name gives a salt, the structure may show the parent alone.

Columns and labels:
Conditions in all cases: treatment time: 24 h
WPMY1-ACTB-RAB5A [1] = test: lowest phenotypically active concentration; higher = less potent
Outline: (§1)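 Phenotypic activity depended on meeting both a deviation and a reproducibility criterion. The fifteen gene-edited A549, HepG2 and WPMY1 reporter lines were treated at 0.3, 1, 3 or 9 µM for 24 h, four wells each, then imaged live with features normalised to solvent control wells. Deviation required ≥3 of 4 wells past the 95th percentile of control Euclidean distances, and reproducibility a median replicate Pearson correlation above the 95th percentile of non-replicates.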

WPMY1-CANX-COX4 [2] = test: as above
Outline: as §1

WPMY1-GM130-SQSTM1 [3] = test: as above
Outline: as §1

WPMY1-TP53BP1-CLTA [4] = test: as above
Outline: as §1

WPMY1-TUBA1B-RELA [5] = test: as above
Outline: as §1

A549-CANX-COX4 = test: phenotypically active (imaging signature differs from DMSO and reproducible) at any of 0.3-9 uM (binary (1 = active, 0 = inactive)); higher = active
Outline: as §1

A549-TP53BP1-CLTA = test: as above
Outline: as §1

HepG2-ACTB-RAB5A = test: as above
Outline: as §1

HepG2-CANX-COX4 = test: as above
Outline: as §1

HepG2-GM130-SQSTM1 = test: as above
Outline: as §1

HepG2-TP53BP1-CLTA = test: as above
Outline: as §1

HepG2-TUBA1B-RELA = test: as above
Outline: as §1

WPMY1-ACTB-RAB5A [6] = test: as above
Outline: as §1

WPMY1-CANX-COX4 [7] = test: as above
Outline: as §1

WPMY1-GM130-SQSTM1 [8] = test: as above
Outline: as §1

WPMY1-TP53BP1-CLTA [9] = test: as above
Outline: as §1

WPMY1-TUBA1B-RELA [10] = test: as above
Outline: as §1

CC[C@H](C)[C@H](NC(=O)OCc1ccccc1)C(=O)N[C@@H](CCC(=O)OC(C)(C)C)C(=O)N[C@@H](C)C(=O)N[C@H](C=O)CC(C)C
≤ 0.3 µM: lowest phenotypically active concentration (WPMY1-ACTB-RAB5A [1]) | lowest phenotypically active concentration (WPMY1-CANX-COX4 [2]) | lowest phenotypically active concentration (WPMY1-GM130-SQSTM1 [3]) | lowest phenotypically active concentration (WPMY1-TP53BP1-CLTA [4]) | lowest phenotypically active concentration (WPMY1-TUBA1B-RELA [5])
active: phenotypically active (A549-CANX-COX4) 1 | phenotypically active (A549-TP53BP1-CLTA) 1 | phenotypically active (HepG2-ACTB-RAB5A) 1 | phenotypically active (HepG2-CANX-COX4) 1 | phenotypically active (HepG2-GM130-SQSTM1) 1 | phenotypically active (HepG2-TP53BP1-CLTA) 1 | phenotypically active (HepG2-TUBA1B-RELA) 1 | phenotypically active (WPMY1-ACTB-RAB5A [6]) 1 | phenotypically active (WPMY1-CANX-COX4 [7]) 1 | phenotypically active (WPMY1-GM130-SQSTM1 [8]) 1 | phenotypically active (WPMY1-TP53BP1-CLTA [9]) 1 | phenotypically active (WPMY1-TUBA1B-RELA [10]) 1

CN1CCN(C2=Nc3cc(Cl)ccc3Nc3ccccc32)CC1 [clozapine]
inactive: phenotypically active (A549-CANX-COX4) 0 | phenotypically active (A549-TP53BP1-CLTA) 0 | phenotypically active (HepG2-ACTB-RAB5A) 0 | phenotypically active (HepG2-CANX-COX4) 0 | phenotypically active (HepG2-GM130-SQSTM1) 0 | phenotypically active (HepG2-TP53BP1-CLTA) 0 | phenotypically active (HepG2-TUBA1B-RELA) 0 | phenotypically active (WPMY1-ACTB-RAB5A [6]) 0 | phenotypically active (WPMY1-CANX-COX4 [7]) 0 | phenotypically active (WPMY1-TP53BP1-CLTA [9]) 0 | phenotypically active (WPMY1-TUBA1B-RELA [10]) 0
active: phenotypically active (WPMY1-GM130-SQSTM1 [8]) 1
9 µM: lowest phenotypically active concentration (WPMY1-GM130-SQSTM1 [3])

O=C(c1ccc(C(=O)N2CCC(N3CCCC3)CC2)c(Nc2ccccc2)c1)N1CCC(N2CCCC2)CC1
inactive: phenotypically active (A549-CANX-COX4) 0 | phenotypically active (A549-TP53BP1-CLTA) 0 | phenotypically active (HepG2-ACTB-RAB5A) 0 | phenotypically active (HepG2-CANX-COX4) 0 | phenotypically active (HepG2-TP53BP1-CLTA) 0 | phenotypically active (HepG2-TUBA1B-RELA) 0 | phenotypically active (WPMY1-ACTB-RAB5A [6]) 0 | phenotypically active (WPMY1-CANX-COX4 [7]) 0 | phenotypically active (WPMY1-GM130-SQSTM1 [8]) 0 | phenotypically active (WPMY1-TP53BP1-CLTA [9]) 0 | phenotypically active (WPMY1-TUBA1B-RELA [10]) 0
active: phenotypically active (HepG2-GM130-SQSTM1) 1

Cc1nc(NC(=O)N2CCC[C@H]2C(N)=O)sc1-c1csc(C(C)(C)C)n1
active: phenotypically active (A549-TP53BP1-CLTA) 1 | phenotypically active (HepG2-ACTB-RAB5A) 1 | phenotypically active (HepG2-CANX-COX4) 1 | phenotypically active (HepG2-GM130-SQSTM1) 1 | phenotypically active (HepG2-TP53BP1-CLTA) 1 | phenotypically active (HepG2-TUBA1B-RELA) 1 | phenotypically active (WPMY1-CANX-COX4 [7]) 1 | phenotypically active (WPMY1-TP53BP1-CLTA [9]) 1
3 µM: lowest phenotypically active concentration (WPMY1-TP53BP1-CLTA [4])
9 µM: lowest phenotypically active concentration (WPMY1-CANX-COX4 [2])
inactive: phenotypically active (A549-CANX-COX4) 0 | phenotypically active (WPMY1-ACTB-RAB5A [6]) 0 | phenotypically active (WPMY1-GM130-SQSTM1 [8]) 0 | phenotypically active (WPMY1-TUBA1B-RELA [10]) 0

Oc1ccc(Nc2nc(-c3ccc(Cl)cc3)cs2)cc1
9 µM: lowest phenotypically active concentration (WPMY1-TP53BP1-CLTA [4]) | lowest phenotypically active concentration (WPMY1-TUBA1B-RELA [5])
active: phenotypically active (A549-CANX-COX4) 1 | phenotypically active (A549-TP53BP1-CLTA) 1 | phenotypically active (HepG2-CANX-COX4) 1 | phenotypically active (HepG2-GM130-SQSTM1) 1 | phenotypically active (WPMY1-ACTB-RAB5A [6]) 1 | phenotypically active (WPMY1-CANX-COX4 [7]) 1 | phenotypically active (WPMY1-GM130-SQSTM1 [8]) 1 | phenotypically active (WPMY1-TP53BP1-CLTA [9]) 1 | phenotypically active (WPMY1-TUBA1B-RELA [10]) 1
inactive: phenotypically active (HepG2-ACTB-RAB5A) 0 | phenotypically active (HepG2-TP53BP1-CLTA) 0 | phenotypically active (HepG2-TUBA1B-RELA) 0
3 µM: lowest phenotypically active concentration (WPMY1-ACTB-RAB5A [1]) | lowest phenotypically active concentration (WPMY1-CANX-COX4 [2]) | lowest phenotypically active concentration (WPMY1-GM130-SQSTM1 [3])

Nc1nc(N)nc(-c2cc(Cl)ccc2Cl)n1 [Irsogladine maleate]
inactive: phenotypically active (A549-CANX-COX4) 0 | phenotypically active (A549-TP53BP1-CLTA) 0 | phenotypically active (HepG2-ACTB-RAB5A) 0 | phenotypically active (HepG2-CANX-COX4) 0 | phenotypically active (HepG2-GM130-SQSTM1) 0 | phenotypically active (HepG2-TP53BP1-CLTA) 0 | phenotypically active (HepG2-TUBA1B-RELA) 0 | phenotypically active (WPMY1-ACTB-RAB5A [6]) 0 | phenotypically active (WPMY1-CANX-COX4 [7]) 0 | phenotypically active (WPMY1-GM130-SQSTM1 [8]) 0 | phenotypically active (WPMY1-TP53BP1-CLTA [9]) 0 | phenotypically active (WPMY1-TUBA1B-RELA [10]) 0

CN1C/C(=C/c2ccc(B(O)O)cc2)C(=O)/C(=C/c2ccc(B(O)O)cc2)C1
3 µM: lowest phenotypically active concentration (WPMY1-ACTB-RAB5A [1]) | lowest phenotypically active concentration (WPMY1-CANX-COX4 [2]) | lowest phenotypically active concentration (WPMY1-TP53BP1-CLTA [4]) | lowest phenotypically active concentration (WPMY1-TUBA1B-RELA [5])
≤ 0.3 µM: lowest phenotypically active concentration (WPMY1-GM130-SQSTM1 [3])
active: phenotypically active (A549-CANX-COX4) 1 | phenotypically active (A549-TP53BP1-CLTA) 1 | phenotypically active (HepG2-ACTB-RAB5A) 1 | phenotypically active (HepG2-CANX-COX4) 1 | phenotypically active (HepG2-GM130-SQSTM1) 1 | phenotypically active (HepG2-TP53BP1-CLTA) 1 | phenotypically active (HepG2-TUBA1B-RELA) 1 | phenotypically active (WPMY1-ACTB-RAB5A [6]) 1 | phenotypically active (WPMY1-CANX-COX4 [7]) 1 | phenotypically active (WPMY1-GM130-SQSTM1 [8]) 1 | phenotypically active (WPMY1-TP53BP1-CLTA [9]) 1 | phenotypically active (WPMY1-TUBA1B-RELA [10]) 1

CCOc1cc(N2CCC(O)CC2)ccc1Nc1ncc2c(n1)N(C)c1ccccc1C(=O)N2C
9 µM: lowest phenotypically active concentration (WPMY1-TUBA1B-RELA [5])
3 µM: lowest phenotypically active concentration (WPMY1-ACTB-RAB5A [1]) | lowest phenotypically active concentration (WPMY1-CANX-COX4 [2]) | lowest phenotypically active concentration (WPMY1-GM130-SQSTM1 [3]) | lowest phenotypically active concentration (WPMY1-TP53BP1-CLTA [4])
active: phenotypically active (A549-CANX-COX4) 1 | phenotypically active (A549-TP53BP1-CLTA) 1 | phenotypically active (HepG2-ACTB-RAB5A) 1 | phenotypically active (HepG2-CANX-COX4) 1 | phenotypically active (HepG2-GM130-SQSTM1) 1 | phenotypically active (HepG2-TP53BP1-CLTA) 1 | phenotypically active (HepG2-TUBA1B-RELA) 1 | phenotypically active (WPMY1-ACTB-RAB5A [6]) 1 | phenotypically active (WPMY1-CANX-COX4 [7]) 1 | phenotypically active (WPMY1-GM130-SQSTM1 [8]) 1 | phenotypically active (WPMY1-TP53BP1-CLTA [9]) 1 | phenotypically active (WPMY1-TUBA1B-RELA [10]) 1

COc1ccc2c(Oc3ccc(NC(=O)c4c(C)n(CC(C)(C)O)n(-c5ccccc5)c4=O)nc3)ccnc2c1
active: phenotypically active (HepG2-CANX-COX4) 1 | phenotypically active (HepG2-GM130-SQSTM1) 1 | phenotypically active (HepG2-TP53BP1-CLTA) 1 | phenotypically active (HepG2-TUBA1B-RELA) 1
inactive: phenotypically active (A549-CANX-COX4) 0 | phenotypically active (A549-TP53BP1-CLTA) 0 | phenotypically active (HepG2-ACTB-RAB5A) 0 | phenotypically active (WPMY1-ACTB-RAB5A [6]) 0 | phenotypically active (WPMY1-CANX-COX4 [7]) 0 | phenotypically active (WPMY1-GM130-SQSTM1 [8]) 0 | phenotypically active (WPMY1-TP53BP1-CLTA [9]) 0 | phenotypically active (WPMY1-TUBA1B-RELA [10]) 0

COc1cc2c(NC3CCN(C(C)C)CC3)nc(C3CCCCC3)nc2cc1OCCCN1CCCC1
≤ 0.3 µM: lowest phenotypically active concentration (WPMY1-GM130-SQSTM1 [3])
1 µM: lowest phenotypically active concentration (WPMY1-ACTB-RAB5A [1]) | lowest phenotypically active concentration (WPMY1-CANX-COX4 [2]) | lowest phenotypically active concentration (WPMY1-TP53BP1-CLTA [4]) | lowest phenotypically active concentration (WPMY1-TUBA1B-RELA [5])
active: phenotypically active (A549-CANX-COX4) 1 | phenotypically active (A549-TP53BP1-CLTA) 1 | phenotypically active (HepG2-ACTB-RAB5A) 1 | phenotypically active (HepG2-CANX-COX4) 1 | phenotypically active (HepG2-GM130-SQSTM1) 1 | phenotypically active (HepG2-TP53BP1-CLTA) 1 | phenotypically active (HepG2-TUBA1B-RELA) 1 | phenotypically active (WPMY1-ACTB-RAB5A [6]) 1 | phenotypically active (WPMY1-CANX-COX4 [7]) 1 | phenotypically active (WPMY1-GM130-SQSTM1 [8]) 1 | phenotypically active (WPMY1-TP53BP1-CLTA [9]) 1 | phenotypically active (WPMY1-TUBA1B-RELA [10]) 1

Cc1ccccc1N1C(=O)c2cc(S(N)(=O)=O)c(Cl)cc2NC1C (configuration not stated) [metolazone]
inactive: phenotypically active (A549-CANX-COX4) 0 | phenotypically active (A549-TP53BP1-CLTA) 0 | phenotypically active (HepG2-ACTB-RAB5A) 0 | phenotypically active (HepG2-CANX-COX4) 0 | phenotypically active (HepG2-GM130-SQSTM1) 0 | phenotypically active (HepG2-TP53BP1-CLTA) 0 | phenotypically active (HepG2-TUBA1B-RELA) 0 | phenotypically active (WPMY1-ACTB-RAB5A [6]) 0 | phenotypically active (WPMY1-CANX-COX4 [7]) 0 | phenotypically active (WPMY1-GM130-SQSTM1 [8]) 0 | phenotypically active (WPMY1-TP53BP1-CLTA [9]) 0 | phenotypically active (WPMY1-TUBA1B-RELA [10]) 0

CC[C@@H]1C(=O)OC[C@@H]1Cc1cncn1C [Pilocarpine hydrochloride]
inactive: phenotypically active (A549-CANX-COX4) 0 | phenotypically active (A549-TP53BP1-CLTA) 0 | phenotypically active (HepG2-ACTB-RAB5A) 0 | phenotypically active (HepG2-CANX-COX4) 0 | phenotypically active (HepG2-GM130-SQSTM1) 0 | phenotypically active (HepG2-TP53BP1-CLTA) 0 | phenotypically active (HepG2-TUBA1B-RELA) 0 | phenotypically active (WPMY1-ACTB-RAB5A [6]) 0 | phenotypically active (WPMY1-CANX-COX4 [7]) 0 | phenotypically active (WPMY1-GM130-SQSTM1 [8]) 0 | phenotypically active (WPMY1-TP53BP1-CLTA [9]) 0 | phenotypically active (WPMY1-TUBA1B-RELA [10]) 0
